About 4,000 (2.1%) of roughly 190,000 compounds were called active. This is one part of a sample in which actives are shown more often than they occur. Cut-off read from the data, not from the text of the source: active = inhibition above about 58%; inactive = the rest, inconclusive results apart; tested in S. cerevisiae.
Test: growth inhibition of WT strain, primary screen, mitochondrial fusion inhibitor project, WT and mutant strains, chemical genetic (AID 1362)
Conditions: mitochondrial fusion phenotypic screen, at 10 µM
[1] = WT strain, growth inhibition, stronger effect = higher value

SMILES | inhibition [1] | inhibition (mutant strain inhibition)
Cc1nn(CCOc2ccc(Br)cc2)c(C)c1[N+](=O)[O-] | 3.38% (inactive) | -3.33%
COc1ccc(Cc2n[nH]c(=S)n2NC(=O)Nc2ccc(C)cc2)cc1 | -24.4% (inactive) | 1.23%
O=C(N/N=C/c1ccc([N+](=O)[O-])cc1)C(=O)N1CCCC1 | 11.1% (inactive) | 10.6%
NC(=O)c1ccccc1N(Cc1ccccc1)S(=O)(=O)c1ccccc1 | -1.27% (inactive) | 17.1%
COc1ccc(OC)c(Cc2nnc(CCC(=O)NC3CCCC3)o2)c1 | -6.11% (inactive) | 1.25%
NS(=O)(=O)c1ccc(NC(=S)Nc2ccc(Br)c(Cl)c2)cc1 | 82.6% (active) | 54.2%
Cc1ccc(-n2c(SCC(=O)Nc3ncc(Cl)cc3Cl)nc3ccccc32)cc1 | 74.2% (active) | 43.6%
Cc1c(C(=O)N2CCOCC2)[nH]c2ccc(OCc3ccccc3)cc12 | 14.8% (inactive) | 11.7%
O=C1/C(=C/c2cccs2)CCC1C1CCCC1 (stereo not given) | 9.28% (inactive) | 37.2%
O=C(/C(=N\O)n1cncn1)c1ccc(Br)cc1Br | 86.5% (active) | -4.91%
Cc1nnsc1C(=O)N/N=C/c1cccc(C(F)(F)F)c1 | 36.2% (inactive) | 7.39%
Cc1cc(/C=N/NC(=O)c2cccnc2)c(C)n1CC(C)C | -2.78% (inactive) | -1.44%
CN(c1ccccc1)S(=O)(=O)c1cc(C(=O)OCC(=O)N2CCN(C(=O)c3ccco3)CC2)ccc1Cl | -22.5% (inactive) | 9.01%
O=C(CN1CCCCC1)Nc1ccccc1Cl | -11.8% (inactive) | 3.7%
Cc1ccc(NCc2n[nH]c(=S)n2-c2ccccc2)cc1Cl | -7.14% (inactive) | 3.54%
Cc1ccc(-c2csc(NNC(=O)c3ccccc3)n2)cc1 | 9.24% (inactive) | 14%
S=C(NCC1COc2ccccc2O1)Nc1ccc(Br)cc1 (stereo not given) | 5.47% (inactive) | 7.77%
CCn1c(-c2ccncc2)n[nH]c1=S | 5.96% (inactive) | 13.5%
COc1ccc(CNC(=O)CN2CCC(n3nnc4cc(F)ccc43)CC2)cc1 | 3.98% (inactive) | -18.3%
C=CCc1cccc2cc(C(=O)NC3CCCC3)c(=O)oc12 | 3.26% (inactive) | 9.03%
CCOC(=O)C1=C(c2ccc(OC)cc2)C(=O)c2ccccc2C1=O | 68.3% (active) | 20.7%
CC1Cc2ccccc2N1C(=O)CSc1nnc(C2CC2)n1C (stereo not given) | -5.06% (inactive) | 2.15%

SMILES | inhibition [1] | inhibition (mutant strain inhibition)
Cc1ccc(-n2nc3cc(Cl)c(NC(=O)c4ccco4)cc3n2)cc1 | 16.1% (inactive) | -7.45%
CCc1ccc2c(c1)C(c1ccc([N+](=O)[O-])cc1)=NNC(c1ccccc1)=N2 | -6.57% (inactive) | 12%
CCOC(=O)C1(Cc2cccc(OC)c2)CCN(Cc2csc(C(C)=O)c2)CC1 | 25.6% (inactive) | 25%
CCCN(CC1COc2ccccc2O1)C(=S)Nc1ccc(C)cc1 (stereo not given) | 65.7% (active) | 33.2%
CCOC(=O)C1CCCN(C(=O)c2cccc(S(=O)(=O)N3CCOCC3)c2)C1 (stereo not given) | -0.28% (inactive) | -18.7%
COc1cccc(CNC(=O)Cc2csc(Nc3nc(=S)[nH]c4ccccc34)n2)c1 | 2.48% (inactive) | 7.91%
Cc1cc(=O)oc(C)c1C(=O)Nc1cnc2ccccc2c1 | 98.9% (active) | 96.3%
Cc1n[nH]c(=O)n1-c1ccc(C(C)C)cc1 | -5.29% (inactive) | -2.69%
O=S1(=O)CC/C(=N\Nc2ccc(F)cc2)c2ccsc21 | 26.2% (inactive) | 34.7%
CC(C)(C)c1csc(NC2=NS(=O)(=O)c3ccccc32)n1 | -0.65% (inactive) | -32.5%
Cc1ccc(C(=O)OC2CCCN(C)C2)cc1 (stereo not given) | -13.6% (inactive) | -3.26%
CCOc1ccc(/C=C(/NC(=O)c2ccccc2)C(=O)NCCC(=O)O)cc1 | -9.33% (inactive) | 4.17%
Cc1ccc(NC(=S)NC2CCCC2)cc1 | 1.79% (inactive) | -5.24%
CC(c1ccco1)N(C(=O)COc1ccccc1[N+](=O)[O-])c1ccccn1 (stereo not given) | 70.6% (active) | 2.58%
COc1ccc(CN2CC(C(=O)NCCN3CCN(c4ccccc4F)CC3)CC2=O)cc1 (stereo not given) | 5.07% (inactive) | 14.3%
CCOC(=O)N1CCN(C(=S)Nc2ccc(C)cc2C)CC1 | 7.78% (inactive) | 3.64%
O=c1cc(N2CCCCC2)c(-c2ccccc2)nn1Cc1cccc(F)c1 | 87.9% (active) | 46.3%
Fc1ccc(N2N=C(c3cccs3)CC2c2ccco2)c(F)c1 (stereo not given) | 70.8% (active) | 10.1%
CC(C)CN1CCNC(=O)C1CC(=O)N(C)CC1CCOCC1 (stereo not given) | -4.62% (inactive) | -8.09%
CCc1[nH]nc(C(=O)N2CCCC(CNS(=O)(=O)c3cccs3)C2)c1C (stereo not given) | -19% (inactive) | 4.29%
O=C(c1ccc(CSc2ccccc2)cc1)N1CCCCCC1 | 38.9% (inactive) | 19.1%
Cc1ccc(NC(=O)CN(C)Cc2ccc(F)cc2)c([N+](=O)[O-])c1 | 22% (inactive) | 0.15%

SMILES | inhibition [1] | inhibition (mutant strain inhibition)
CCC(C)CN1CCC(CO)(Cc2ccccc2Cl)CC1 (stereo not given) | 11.3% (inactive) | 4.97%
CC(C)CCn1c(CN(C)Cc2ccccc2)nc2c1c(=O)n(C)c(=O)n2C | 1.88% (inactive) | 1.47%
Cc1nn(-c2ccccc2)c2sc(C(=O)N(Cc3ccco3)C(C)C(=O)NC(C)(C)C)cc12 (stereo not given) | 68.7% (active) | 1.44%
Cc1cc(C)n2nc(SCC(=O)NC(=O)NCc3ccco3)nc2n1 | 8.54% (inactive) | 10.4%
COc1cc(CNCCN(C)C)ccc1OCc1c(F)cccc1Cl | -7.23% (inactive) | 10.9%
COc1ccccc1C(c1nnnn1CC1CCCO1)N1CCN(c2ccccc2)CC1 (stereo not given) | 24.2% (inactive) | -7.45%
COc1ccc(Br)cc1CN(C)CC(=O)Nc1cc([N+](=O)[O-])ccc1OC | -3.27% (inactive) | 14%
CCN1CCN(CC(=O)c2cc(OC)c(OC)c(OC)c2)CC1 | -2.06% (inactive) | -0.71%
CC1(c2cccc([N+](=O)[O-])c2)CC(C)(C)N(C(=O)c2ccccc2)c2ccccc21 (stereo not given) | 75.8% (active) | 33.1%
c1ccc(-c2cn3c(n2)CCc2ccc4cccnc4c2-3)cc1 | 67.5% (active) | 4.75%
COc1cc(OC)cc(-c2nnc(N(C)C(=O)c3ccncc3)s2)c1 | -11% (inactive) | -7.45%
C=CCOc1c(CNn2cn[nH]c2=S)cccc1OC | -4.69% (inactive) | -6.27%
Cc1nc2ccccc2cc1OCc1ccc(F)cc1 | -15.6% (inactive) | -4.03%
N#CCCN(CCC#N)c1nnc(-c2ccccc2)s1 | 73.6% (active) | -2.41%
COCCCNC(=S)NCCNc1nc2cc(C)c(C)cc2cc1C#N | 7.68% (inactive) | 10.7%
O=C(NCCc1c[nH]c2ccccc12)c1cc2ccccc2oc1=O | 15.8% (inactive) | -4.03%
CC1=CC=CC2=N/C(=N\S(=O)(=O)c3ccc(F)cc3F)c3ccccc3CN12 | 7.93% (inactive) | -4.27%
CC(C)(C)NC(=O)c1ccc(Cn2cc(C(F)(F)F)ccc2=O)cc1 | 3.12% (inactive) | 11.4%
Cc1ccc(NC(=O)C(=O)NCC2CCN(C(=O)c3cccc([N+](=O)[O-])c3)CC2)cc1 | 2.01% (inactive) | -12.9%
COc1ccc2occ(C(=O)c3ccc(N=C(C)N(C)C)cc3)c2c1 | 6.86% (inactive) | 8.79%
S=C(NCCc1ccccc1)NCC1CCCO1 (stereo not given) | -1.69% (inactive) | 7.51%
O=C(COC(=O)c1ccco1)NCc1ccc(Cl)cc1 | 2.75% (inactive) | -1.13%

SMILES | inhibition [1] | inhibition (mutant strain inhibition)
Cc1cccc(-n2cc(CN3CCN(C(=O)c4ncn[nH]4)CC3)c(-c3cccc(F)c3)n2)c1 | 10.2% (inactive) | -17.8%
CCC1CCCCN1S(=O)(=O)Cc1ccccc1Cl (stereo not given) | 0.45% (inactive) | 1.41%
COC(=O)N/N=C/c1cn(CCCOc2ccc(C)cc2)c2ccccc12 | 2.1% (inactive) | -14.3%
Fc1cccc(Cl)c1CSc1ccc(-c2ccco2)nn1 | 75.3% (active) | 67.7%
O=C(N/N=C/C=C/c1ccccc1)C1CC1(c1ccccc1)c1ccccc1 (stereo not given) | 17.1% (inactive) | -3.76%
CS(=O)(=O)N(CC(=O)N/N=C/c1ccccn1)c1ccc(Oc2ccccc2)cc1 | 13% (inactive) | 10.6%
CN(CCOc1ccc(Br)cc1)CC(=O)Nc1cccc(S(=O)(=O)NC2=NCCC2)c1 | -4.79% (inactive) | -2.03%
N#Cc1cccc(Nc2c3c(nc4ccccc24)CCCC3)c1 | -0.59% (inactive) | 6.35%
O=S1(=O)CCC(NC(=S)SCc2ccccc2Br)C1 (stereo not given) | -2.13% (inactive) | 13.4%
COc1ccc2c(c1)CCc1c(C(=O)Nc3c(C)n(C)n(-c4ccccc4)c3=O)noc1-2 | -9.3% (inactive) | -13%
Cc1ccccc1NC(=O)NNC(=O)OC(C)(C)C | -2.03% (inactive) | -7.53%
CC1CCN(C(=O)c2ccc(CSc3ccc(Cl)cc3)cc2)CC1 | 75.2% (active) | 26.4%
CCn1c(SCc2ccc(C)cc2)nnc1-c1nn(-c2ccccc2)ccc1=O | 4.19% (inactive) | -13.4%
COc1ccc(CN2CCCC(C(=O)c3ccc(Cl)cc3)C2)cc1Cn1cncn1 (stereo not given) | -19.6% (inactive) | -4.89%
COc1ccc(Br)cc1/C=N/NC(=O)c1cccc(S(=O)(=O)N2CCOCC2)c1 | 1.71% (inactive) | -16.2%
CC(=O)Nc1ccc(NC(=S)NC(=O)/C=C/c2ccccc2)cc1 | -1.35% (inactive) | -0.82%
Cc1cccc(NC(=S)NCCc2ccc(F)cc2)c1C | 74.7% (active) | 64.6%
C=CCn1c(=N)n(CC(O)COc2ccc(OC)cc2)c2ccccc21 (stereo not given) | 10.5% (inactive) | -4.41%
CCCC(=O)Nc1nnc(-c2ccccc2)o1 | -6.78% (inactive) | 13.2%
